USP1 inh: Inhibitors of USP1/UAF1: Primary Screen. Ubiquitin carboxyl-terminal hydrolase 1 (Homo sapiens), O94782. recombinant USP1/UAF1, Ub-Rhodamine cleavage fluorescence. Potency, µM (series often up to 57.1 µM), without a hit: at the highest dose activity change, negative = inhibition, hits mostly inhibitors. hit rate 0.23% among 390,000. AID 743255, 2014; active = well fitted inhibition curve with a large enough effect; inconclusive = small, poorly fitted or top-dose-only effect; inactive = no such curve, though single readings can be large or run the other way; note: potency is the fitted concentration of half-maximal effect; % is set by controls: 0 for no effect and ±100 for the full control effect; nearly all actives have a fitted effect of over 60% in size
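Step one: compound is pinned into 1nM USP1/UAF1 in HEPES pH 7.8 buffer with TCEP. Step two: 15 min room-temperature incubation. Step three: Ub-Rho (150nM final) starts cleavage, tracked by fluorescence over six one-minute reads.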
TRHR enhancer: qHTS for Small Molecule Agonists and Allosteric Enhancers of Human TRH Receptor: Primary Screen for Enhancers | enhancement, % at 2 µM | TRHR cells, fluo-8 calcium fluorescence, EC20 TRH enhancement | Thyrotropin-releasing hormone receptor (Homo sapiens), P34981 | hit rate 0.66% among 360,000; in the data active = enhancement above about 30%; note: 0% is about no effect
Target sequence (P34981 whole entry, looked up): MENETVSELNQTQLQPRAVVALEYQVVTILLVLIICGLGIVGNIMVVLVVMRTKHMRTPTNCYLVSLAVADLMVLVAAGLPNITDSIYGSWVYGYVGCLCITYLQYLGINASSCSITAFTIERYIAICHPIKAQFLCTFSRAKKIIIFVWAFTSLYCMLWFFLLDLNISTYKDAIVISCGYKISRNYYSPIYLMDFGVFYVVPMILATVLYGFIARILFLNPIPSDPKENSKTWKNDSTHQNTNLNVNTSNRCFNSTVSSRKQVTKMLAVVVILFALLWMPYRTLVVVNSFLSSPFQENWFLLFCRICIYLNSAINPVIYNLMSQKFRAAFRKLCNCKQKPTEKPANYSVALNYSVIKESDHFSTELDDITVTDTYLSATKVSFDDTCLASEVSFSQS
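TRHR-expressing cells loaded with fluo-8 calcium dye were read kinetically (ex 480/em 530) during compound addition, then stimulated with an EC20 of TRH (10 nM final). Enhancement of the Gq-mediated intracellular calcium response was scored.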
D1 agonist: Allosteric Agonists of the Human D1 Dopamine Receptor: qHTS; D(1A) dopamine receptor (Homo sapiens), P21728; HEK293 T-REx D1 cells, calcium flux, agonist mode; activation, % at 2 µM; hit rate 1% among 360,000; note: 0% is about no effect
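Tetracycline-induced HEK293 TREx D1 cells, force-coupled to calcium signalling, were dye-loaded with a no-wash calcium kit. Compound was pin-added after a 10 s baseline. Fluorescence was read kinetically at 1 cycle/s for 180 s, with calcium rises flagged as agonism.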
TRHR ag: qHTS for Small Molecule Agonists and Allosteric Enhancers of Human TRH Receptor: Primary Screen for Agonists. Thyrotropin-releasing hormone receptor (Homo sapiens), P34981. TRHR cells, calcium flux fluo-8, FDSS agonist mode. activation, % at 2 µM. hit rate 0.18% among 360,000; note: 0% is about no effect
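Fluo-8-loaded TRHR cells; 10 s baseline, compound added, kinetic Ca2+ fluorescence read 1/s, agonist mode.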
D1 potentiator: Potentiators of Human D1 Dopamine Receptor: qHTS. D(1A) dopamine receptor (Homo sapiens), P21728. hit rate 0.036% among 360,000. potentiation, % at 10 µM. HEK293 TREx D1 cells, calcium flux, dopamine EC20 potentiation; in the data active = potentiation above about 30%; note: 0% is about no effect
D1 antag: Antagonist of Human D 1 Dopamine Receptor: qHTS. HEK293 TREx D1 cells, calcium flux, dopamine EC80; hits give low values. activity change, negative = inhibition, % at 10 µM. hit rate 3.2% among 360,000. D(1A) dopamine receptor (Homo sapiens), P21728. AID 504652, 2011; in the data active = activity change below about -30%; note: % is set by controls: 0 for no effect and ±100 for the full control effect
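Allosteric or orthosteric antagonism assessed as attenuation of the calcium response to EC80 dopamine, added 180 s after compound, in induced HEK293 Trex D1 cells loaded with no-wash calcium dye.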
* = called active by the depositor; ? = inconclusive; . = no result given. In the library only some 4.4% were active in any assay of this set; here they are far more common. Cut-off read from the data, not from the text of the source, unless noted: active = activation above about 30%; inactive = the rest.

SMILES	USP1 inh	TRHR enhancer	D1 agonist	TRHR ag	D1 potentiator	D1 antag
Cc1cccc(OCC(=O)Nc2ccc(-c3nc4ccccc4o3)cc2)c1C	-19%	31*	4	3	-1	8
Cc1ccc2c(c1)-c1c(cnc3cc(-c4ccc(Cl)cc4)nn13)CO2	-17%	8	-1	0	-4	6
CCC(CC)C(=O)Nc1cccc(-c2cn3cccnc3n2)c1	?	5	3	0	4	-34*
Nc1c(-c2ccc(Cl)cc2)cnn1C1CCS(=O)(=O)C1 (configuration not stated)	-14%	-6	11	-1	-10	-30*
COc1ccc(N2CCN(C(=O)c3ccc4c(c3)[nH]c(=S)n3c5ccccc5nc43)CC2)cc1	.	-3	1	0	-5	-32*
Cc1ccc(N(C(=O)c2nsc(Cl)c2Cl)C(C(=O)NC2CCCC2)c2ccc(O)cc2)cc1C (configuration not stated)	-5%	1	2	1	-4	-19
CCOC(=O)C(NCCc1ccccc1)(NC(=O)CC)C(F)(F)F (configuration not stated)	-9%	-9	3	0	-4	-12
Cc1cccc(-n2nnnc2S(C)(=O)=O)c1	-13%	4	4	0	-1	-51*
COc1ccc2c(Sc3ccc(Cl)cc3)c(C(=O)NCCCN3CCCCC3)[nH]c2c1	-5%	-2	3	0	-1	-10
Cc1ccc(C(CC(=O)Nc2ccc(F)c(Cl)c2)N2Cc3ccccc3C2=O)cc1 (configuration not stated)	-29%	-1	-1	0	-2	-2
O=C1C(=O)c2ccccc2C(O)=C1CCCCl	20µM*	5	0	1	-3	-9
CCOC(=O)C1=CC[C@]2(C)c3c(c4ccccc4n3C)C(=O)C1N2C	-13%	-6	2	-1	-8	-45*
Cc1cc(Cl)ccc1OC(C)c1nnc(N)s1 (configuration not stated)	1%	-2	3	0	-2	-49*
Cc1csc(CN(C)C(=O)C2CCC(=O)N(CCCc3ccccc3)C2)n1 (configuration not stated)	-8%	-2	6	0	0	-43*
O=C(O)c1cc(-c2ccc(/C=C3\NC(=O)N(c4ccccc4)C3=O)o2)ccc1Cl	-22%	-5	4	0	1	1
O=C(O)c1ccnc2c(O)cccc12	.	0	3	0	2	20
O=C(NC1CCN(Cc2ccccc2)C1)c1cc(S(=O)(=O)N2CCOCC2)ccc1Cl (configuration not stated)	-14%	0	2	1	-12	-30*
COc1cc(/C=C2\SC(=S)N(NC(=O)c3cccnc3)C2=O)ccc1O	?	1	14	13	-1	-1
CC(=O)N1CCCC1c1nc2ccccc2n1Cc1ccccc1F (configuration not stated)	-4%	-1	2	0	-3	-21
Cc1[nH]c2ccccc2c1/C=N/NC(=O)c1cc(-c2ccncc2)nc2ccccc12	-26%	-8	1	0	-17	-43*
CCN(CC(=O)Nc1ccc(OC)cc1)C(=O)c1ccc(NS(=O)(=O)c2ccc(C(C)=O)cc2)cc1	2%	-6	3	0	0	2
Cc1ccc(NC(=O)Nc2ccc3snnc3c2)cc1C	-27%	8	30	1	-3	-29
Cc1ccccc1CN(C)C(C)C(=O)Nc1ccccc1F (configuration not stated)	-15%	40*	4	-1	-1	-13
CCC(=O)N1CCc2cc(S(=O)(=O)NCCC(=O)NC(C)c3ccccc3)ccc21 (configuration not stated)	-16%	10	2	-1	0	5
Cc1ccc(Nc2cc(-n3cccn3)ncn2)c(C)c1	?	-6	4	0	-2	-5
SMILES	USP1 inh	TRHR enhancer	D1 agonist	TRHR ag	D1 potentiator	D1 antag
Cc1ccc(S(=O)(=O)NCCNC(=O)C2CCCNC2=O)cc1 (configuration not stated)	-13%	3	5	1	-3	-46*
O=C(CCN1C(=O)c2ccccc2S1(=O)=O)Nc1ccc(Cl)cc1	-21%	-3	5	-1	-2	-52*
CCn1c(CNC(=O)C23CC4CC(CC(C4)C2)C3)nnc1SCC(=O)Nc1ccc(F)cc1	-11%	-5	1	0	-1	-26
CCN1CCN(CCCNC(=O)CCc2nc(-c3ccc(OC)cc3)no2)CC1	-16%	1	1	0	-5	6
CC(C)N1CCc2c(sc(NC(=O)c3ccc(S(=O)(=O)N(C)C4CCCCC4)cc3)c2C(N)=O)C1	-18%	0	66*	23	-1	-15
Cc1ccc(-c2ccc(SCC(=O)NC3CCCC3)nn2)cc1	-7%	-3	3	-1	-3	-31*
COc1ccc(Br)cc1CNC(=O)Cn1c(=O)c2cccn2c2ccc(F)cc21	-27%	-3	0	0	0	-11
CCCOc1ccc(-c2nonc2NC(=O)c2cc(OC)c(OC)c(OC)c2)cc1OCCC	?	8	38*	-1	-2	-1
O=C1Nc2ccccc2C(O)(C(=O)NCc2ccc3c(c2)OCO3)N1c1ccc(Cl)c(Cl)c1 (configuration not stated)	-14%	-7	31*	7	4	3
COc1ccc(/C=C2\SC(=S)N(CC3CCCO3)C2=O)cc1 (configuration not stated)	-16%	2	12	1	0	2
CC(C)c1ccc(C2=NC(c3ccncc3)=Nc3ccc(F)cc3N2)cc1	-20%	1	1	-2	2	-4
Cn1nnnc1SCc1cccc(CSc2nnnn2C)n1	-4%	-3	4	1	-3	-9
N=C1C(c2ccccc2)=C(O)CN1CCO	-4%	4	1	-1	1	-30*
Cc1cccc(C(=O)Nc2ccc(C(=O)N/N=C/c3ccc(C)o3)cc2)c1	-23%	11	7	0	-9	-48*
Cc1ccc(CN2C(=O)CSC2c2ccc(F)cc2)cc1 (configuration not stated)	-19%	-2	6	-2	4	-39*
Cc1ccc(CNC(=O)c2cnc3c(-c4ccccc4)c(C)nn3c2C)o1	-11%	2	0	0	-3	-23

Screens from PubChem.
